Assay results: PubChem BioAssay (NCATS)
Records with an inconclusive call do not appear. Unmarked numbers belong to inactive results. Activity calls are given as the source filed them. The call rests on the fitted dose curve; in most records, active means well fitted curve in the direction sought with a large enough effect; inconclusive means small, poorly fitted or top-dose-only effect, or another doubt; inactive means no such curve, though single readings can be large; an effect the other way counts as inactive or inconclusive.

Assay: Cytotoxicity counterscreen for NFkB agonists and antagonists (AID 624476);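 further: cells exposed to compound for 48 hours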; further: potency means the concentration at half of the fitted maximal effect; on activity change, negative = cytotoxicity: on the % scale 0 is the no-effect control and ±100 the full control effect
Settings: NFkB reporter cell line viability counterscreen; series mostly up to 46.1 µM; activity change, negative = cytotoxicity: at the top concentration

For `CNC(=O)c1cc(Oc2ccc(NC(=O)Nc3ccc(Cl)c(C(F)(F)F)c3)c(F)c2)ccn1`, which Potency is on record?
The Potency was 5.26 µM (active).

For `Cc1ccc(NC(=O)c2ccc(CN3CCN(C)CC3)cc2)cc1Nc1nc(-c2cccnc2)cs1`, which “activity change, negative = cytotoxicity” value is on record?
Its value is -58.8%.

With `COc1cc2nccc(Oc3ccc(NC(=O)Nc4cc(C)on4)c(Cl)c3)c2cc1OC` as the compound, how does the “activity change, negative = cytotoxicity” value read?
The value was -60.7%.

With `CCCCn1c(=O)n(Cc2ccccc2F)c(=O)c2[nH]c(Cc3ccc(NC(C)=O)cc3)nc21` as the compound, how does the “activity change, negative = cytotoxicity” value read?
Its value is -3.2%.

For `NC(=O)c1ccc(N(C(N)=O)c2c(F)cccc2F)nc1-c1ccc(F)cc1F`, which “activity change, negative = cytotoxicity” value is on record?
The value was 1.67%.

For `CCC=CC[C@H]1C(=O)CC[C@@H]1CC(=O)OC`, which “activity change, negative = cytotoxicity” value is on record?
Its value is 0.924%.

For `CC(C)C[C@@H](C(=O)N[C@H](C(=O)OC1CCCC1)c1ccccc1)[C@H](O)C(=O)NO`, which “activity change, negative = cytotoxicity” value is on record?
The value was -20.3%.

With `CCCCc1ccc(NS(=O)(=O)c2ccc(C)c(C(=O)N3CCN(c4cccc(C)c4C)CC3)c2)cc1` as the compound, how does the Potency read?
The Potency was 20.9 µM (active).

With `CCC(=O)N1CCN(c2ccc(-n3c(=O)ccc4cnc5ccc(-c6cnc7ccccc7c6)cc5c43)cc2C(F)(F)F)CC1` as the compound, how does the Potency read?
The Potency was 13.2 µM (active).

For `CC(C)n1c(C=C[C@H](O)C[C@H](O)CC(=O)O)c(-c2ccc(F)cc2)c2ccccc21`, which “activity change, negative = cytotoxicity” value is on record?
Its value is -28.9%.

For `Cn1cc(-c2ccc3nnc(Sc4ccc5ncccc5c4)n3n2)cn1`, which “activity change, negative = cytotoxicity” value is on record?
Its value is 1.84%.

Which “activity change, negative = cytotoxicity” value does the source give for `O=C(O)c1ccc(O)c2ncc(N3CCOCC3)cc12` here?
Its value is -1.01%.

For `Cc1nn(Cc2ccccc2Cl)c(C)c1CN(C)CC(O)COc1ccc(Cl)cc1` (stereo not drawn), which “activity change, negative = cytotoxicity” value is on record?
Its value is -10.3%.

Which “activity change, negative = cytotoxicity” value does the source give for `OCCn1cc(-c2ccc3c(c2)CCC3=NO)c(-c2ccncc2)n1` here?
Its value is -0.134%.

For `CN1C(=O)C(Cc2c[nH]c3ccccc23)NC1=S` (stereo not drawn), which “activity change, negative = cytotoxicity” value is on record?
The value was -2.83%.

Which Potency does the source give for `CC(C)Oc1cc(Nc2nc(N[C@@H](C)c3ccc(F)cn3)ncc2Cl)[nH]n1` here?
Its Potency is 2.96 µM (active).

Which Potency does the source give for `Nc1ccc(-c2ccc3ncc4ccc(=O)n(-c5cccc(C(F)(F)F)c5)c4c3c2)cn1` here?
Its Potency is 0.833 µM (active).

With `O=C1CN2Cc3c(ccc(Cl)c3Cl)N=C2N1` as the compound, how does the “activity change, negative = cytotoxicity” value read?
The value was 1.06%.

Assay: qHTS Assay for Identification of Small Molecule Agonists for NFkB Signaling Pathway. (AID 624478); further: 0% is about no effect
Settings: NFkB pathway reporter cell assay, agonist mode, cells co-stimulated with 10 pM TNF alpha; series mostly up to 46.1 µM; activation: at the top concentration
How it was run: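 NFkB-bla ME-180 cells carry a beta-lactamase reporter. They received compound plus TNF alpha at 10 pM final (its EC50) for 5 h at 37 C. Reporter activity was read as 460/530 nm emission ratio after 2 h LiveBLAzer substrate loading.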

Which “activation” value does the source give for `CNC(=O)c1cc(Oc2ccc(NC(=O)Nc3ccc(Cl)c(C(F)(F)F)c3)c(F)c2)ccn1` here?
Its value is 1.76%.

Which “activation” value does the source give for `Cc1ccc(NC(=O)c2ccc(CN3CCN(C)CC3)cc2)cc1Nc1nc(-c2cccnc2)cs1` here?
The value was -0.52%.

With `CC(=O)Nc1cccc(-n2c(=O)n(C3CC3)c(=O)c3c(Nc4ccc(I)cc4F)n(C)c(=O)c(C)c32)c1` as the compound, how does the “activation” value read?
Its value is -1.3%.

For `COc1cc2nccc(Oc3ccc(NC(=O)Nc4cc(C)on4)c(Cl)c3)c2cc1OC`, which “activation” value is on record?
The value was 2.82%.

Which “activation” value does the source give for `CCCCn1c(=O)n(Cc2ccccc2F)c(=O)c2[nH]c(Cc3ccc(NC(C)=O)cc3)nc21` here?
The value was -0.974%.

For `COc1ccc(CCN(C)CCCOc2ccc(S(=O)(=O)c3[nH]c4ccccc4c3C(C)C)cc2)cc1OC`, which “activation” value is on record?
The value was 22.4%.

For `NC(=O)c1ccc(N(C(N)=O)c2c(F)cccc2F)nc1-c1ccc(F)cc1F`, which “activation” value is on record?
The value was -2.05%.

Which “activation” value does the source give for `CCC=CC[C@H]1C(=O)CC[C@@H]1CC(=O)OC` here?
Its value is 0.181%.

With `CC(C)C[C@@H](C(=O)N[C@H](C(=O)OC1CCCC1)c1ccccc1)[C@H](O)C(=O)NO` as the compound, how does the “activation” value read?
The value was 0.658%.

For `CCc1cc(-c2n[nH]c(C)c2-c2ccc3c(c2)OCCO3)c(O)cc1O`, which “activation” value is on record?
The value was 1.04%.

Which “activation” value does the source give for `Cc1cc2c(cc1C1(c3ccc(C(=O)O)cn3)CC1)C(C)(C)CCC2(C)C` here?
Its value is -2.85%.

With `CCCCCCCCCCCCCC(=O)N[C@H](CO)[C@H](O)c1ccc([N+](=O)[O-])cc1` as the compound, how does the “activation” value read?
Its value is -3.63%.

Which “activation” value does the source give for `CC(O)=C(C#N)C(=O)Nc1ccc(C(F)(F)F)cc1` here?
The value was -1.67%.

With `CCC(=O)N1CCN(c2ccc(-n3c(=O)ccc4cnc5ccc(-c6cnc7ccccc7c6)cc5c43)cc2C(F)(F)F)CC1` as the compound, how does the “activation” value read?
Its value is 1.89%.

Which “activation” value does the source give for `CC(C)n1c(C=C[C@H](O)C[C@H](O)CC(=O)O)c(-c2ccc(F)cc2)c2ccccc21` here?
Its value is 3.59%.

Which “activation” value does the source give for `CN(C)CCCNC(=O)c1ccc(-c2cc(O)c3ncccc3c2)cc1` here?
Its value is -0.555%.

With `CC(C)(C)c1[nH]cnc1C=c1[nH]c(=O)c(=Cc2ccccc2)[nH]c1=O` as the compound, how does the “activation” value read?
Its value is 3.42%.

With `CC(=O)NCCC(=O)N[C@@H](CCC(N)=O)C(=O)N[C@@H](CO)C(=O)N[C@@H](CCC(N)=O)C(=O)N[C@@H](CCC(N)=O)C(=O)N[C@H](C(=O)N[C@@H](Cc1ccccc1)C(=O)N[C@]1(C)CCCCCCC=CCCC[C@@](C)(C(=O)N[C@@H](CCC(N)=O)C(=O)N[C@@H](CC(N)=O)C(N)=O)NC(=O)[C@H](CC(C)C)NC(=O)[C@H](CC(C)C)NC(=O)[C@@H](CCCNC(=N)N)NC(=O)[C@H](Cc2c[nH]c3ccccc23)NC(=O)[C@H](CC(C)C)NC(=O)[C@H](CC(N)=O)NC1=O)[C@H](C)O` as the compound, how does the “activation” value read?
The value was 9.61%.

For `Cc1c(C(=O)Nc2ccc(N3C[C@@H](C)O[C@@H](C)C3)nc2)cccc1-c1ccc(OC(F)(F)F)cc1`, which “activation” value is on record?
Its value is 3.99%.

For `CCN(CC)CCCCNc1nc2cc(Cl)c(Cl)cc2nc1-c1ccc(-c2cccs2)s1`, which “activation” value is on record?
Its value is 7.11%.

Which “activation” value does the source give for `O=C(Nc1cccc(Cl)c1)Nc1ncc(CCNc2ncnc3ccsc23)s1` here?
The value was 9.29%.

With `O=C(O)c1ccc(O)c2ncc(N3CCOCC3)cc12` as the compound, how does the “activation” value read?
The value was -1.68%.

Which “activation” value does the source give for `Cc1nn(Cc2ccccc2Cl)c(C)c1CN(C)CC(O)COc1ccc(Cl)cc1` (stereo not drawn) here?
The value was -0.413%.

For `OCCn1cc(-c2ccc3c(c2)CCC3=NO)c(-c2ccncc2)n1`, which “activation” value is on record?
The value was -1.65%.

For `CC1=C[C@@H]2[C@@H]([C@@H](O)C[C@@]3(C)[C@H]2C[C@@H](C)[C@]3(O)C(=O)CO)[C@@]2(C)Cc3cnn(-c4ccccc4)c3C=C12`, which “activation” value is on record?
Its value is -1.78%.

With `CN1C(=O)C(Cc2c[nH]c3ccccc23)NC1=S` (stereo not drawn) as the compound, how does the “activation” value read?
The value was -0.888%.

Which “activation” value does the source give for `CC(C)Oc1cc(Nc2nc(N[C@@H](C)c3ccc(F)cn3)ncc2Cl)[nH]n1` here?
Its value is -2.31%.

With `Nc1ccc(-c2ccc3ncc4ccc(=O)n(-c5cccc(C(F)(F)F)c5)c4c3c2)cn1` as the compound, how does the “activation” value read?
Its value is 1.02%.

With `O=C1CN2Cc3c(ccc(Cl)c3Cl)N=C2N1` as the compound, how does the “activation” value read?
Its value is 0.629%.

With `COC(=O)Nc1ccc(-c2nc(N3CCOCC3)c3cnn(C4CCN(C(=O)OC)CC4)c3n2)cc1` as the compound, how does the “activation” value read?
Its value is 2.06%.
